According to PubChem BioAssay (NCATS):
Records with an inconclusive call do not appear. The source made the active and inactive calls. Calls come from the whole dose curve; as a rule, active = well fitted curve in the direction sought with a large enough effect; inconclusive = small, poorly fitted or top-dose-only effect, or another doubt; inactive = no such curve, though single readings can be large; an effect the other way counts as inactive or inconclusive.

Columns and labels:
[1] = target: Glutathione peroxidase 1 (Homo sapiens) (UniProt P07203); assay: Primary qHTS Assay for Inhibitors of Recombinant Selenoprotein Glutathione Peroxidase 1 (GPX1) (AID 1845191); note: nearly all actives have a fitted effect of over 65% in size; for activity, negative = inhibition: % is set by controls: 0 for no effect and ±100 for the full control effect
Summary of the method: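 GR-coupled assay: compounds preincubated 30 min at room temperature with GPX1, then reaction started with CHP; final 10 nM GPX1, 1 mM GSH, 0.5 mM CHP, 0.5 mM NADPH, 100 nM GR, 0.01% BSA, pH 7.5 Tris buffer. NADPH fluorescence (340/450 nm) read at 0 and 15 min.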

[2] = target: Phospholipid hydroperoxide glutathione peroxidase GPX4 (Homo sapiens) (UniProt P36969); assay: Primary qHTS Assay for Inhibitors of Recombinant Selenoprotein Glutathione Peroxidase 4 (GPX4) (AID 1845192); note: nearly all actives have a fitted effect of over 65% in size
Summary of the method: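 GR-coupled assay: recombinant GPX4 preincubated 30 min with compound at room temperature; final 200 nM GPX4, 1 mM GSH, 0.5 mM cumene hydroperoxide, 0.5 mM NADPH, 100 nM GR, 0.01% BSA, pH 7.5 Tris. NADPH fluorescence (340/450 nm) read at 0 and 15 min.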

[3] = target: Luciferin 4-monooxygenase (Photinus pyralis) (UniProt P08659); assay: Primary firefly luciferase (FLuc) qHTS assay for identification of artifact compounds. (AID 1845220); note: nearly all actives have a fitted effect of over 60% in size
Summary of the method: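 Titrated compounds were incubated 15 min at RT, protected from light, with luciferin and ATP at 10 uM; reaction started with 10 nM FLuc, luminescence imaged at 5 min, and concentration-response fitted by Hill equation.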

[4] = Primary fluorescence-based thiol-reactive (MSTI) qHTS assay for identification of artifact compounds. (AID 1845221);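 note: series mostly up to about 54 µM; thiol-reactive compounds lower the probe fluorescence signal; nearly all actives have a fitted effect of over 65% in size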
Summary of the method: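 In PBS pH 7.4 with 2% DMSO, each compound met 4 uM MSTI for one hour at ambient temperature, shielded from light, before fluorescence detection.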

[5] = tested on: Nanoluciferase (engineered Oplophorus gracilirostris luciferase); assay: Primary Nanoluciferase (NLuc) qHTS assay for identification of artifact compounds. (AID 1845222);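 note: NLuc secreted into diluted conditioned medium of S16 cells; series mostly up to about 54 µM; 0% = DMSO and -100% = no enzyme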
Summary of the method: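 qHTS format, against NLuc in S16 cell-conditioned medium. Nano-Glo substrate 1:100 was added after 15 min at room temperature. Luminescence was taken after a further 5 min.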

[6] = Primary redox qHTS assay for identification of artifact compounds. (AID 1845223);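 note: 0% = DMSO and 100% = reference compound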
Summary of the method: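 Amplex Red (25 uM) and HRP (250 mU/mL) in HBSS, with compounds for 15 min, then 250 uM DTT for 30 min, room temperature, dark. Fluorescence 525/598 nm read; normalized to DMSO and 10 uM DA3003; Hill fit.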

Chain of Glutathione peroxidase 1 (Homo sapiens) (P07203 whole entry, looked up): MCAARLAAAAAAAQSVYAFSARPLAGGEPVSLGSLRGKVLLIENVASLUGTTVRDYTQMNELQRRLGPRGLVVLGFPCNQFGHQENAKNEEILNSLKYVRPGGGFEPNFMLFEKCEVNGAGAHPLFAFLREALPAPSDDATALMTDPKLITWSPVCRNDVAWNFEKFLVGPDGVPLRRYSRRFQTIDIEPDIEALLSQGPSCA
Chain of Phospholipid hydroperoxide glutathione peroxidase GPX4 (Homo sapiens) (P36969 whole entry, looked up): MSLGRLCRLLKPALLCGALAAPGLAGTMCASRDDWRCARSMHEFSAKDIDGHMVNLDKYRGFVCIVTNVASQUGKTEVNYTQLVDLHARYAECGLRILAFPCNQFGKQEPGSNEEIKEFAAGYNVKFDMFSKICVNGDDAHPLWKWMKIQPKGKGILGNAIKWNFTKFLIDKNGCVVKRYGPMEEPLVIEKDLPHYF

COC(=O)C1=C[C@@H](O)[C@@H](O)[C@H](O[C@@H]2O[C@H](CO)[C@@H](O)[C@H](O)[C@H]2OC(=O)/C=C/c2ccccc2)C1
inactive: Potency [1] | Potency [2] | Potency [3] | Potency [4] | Potency [5] | Potency [6]

CCC(C)C(=O)OC[C@H]1O[C@H](O[C@H]2O[C@H](CO)[C@@H](O)[C@H](O)[C@H]2O)[C@H](O)[C@@H](O)[C@@H]1O (some centres undefined)
inactive: Potency [1] | Potency [2] | Potency [3] | Potency [4] | Potency [5] | Potency [6]

CC1(C)C=Cc2c(ccc3c2N=C2C(C)(C)[C@@H]4C[C@]56CCCN5C(=O)[C@@]4(C[C@]23O)NC6=O)O1
inactive: Potency [1] | Potency [2] | Potency [3] | Potency [4] | Potency [5] | Potency [6]

CCC[C@H](N[C@@H](C)C(=O)N1[C@H](C(=O)O)C[C@@H]2CCCC[C@@H]21)C(=O)O
inactive: Potency [1] | Potency [2] | Potency [3] | Potency [4] | Potency [5] | Potency [6]

C/C(=C\CO)CC/C=C(\C)C(=O)O[C@@H]1O[C@H](CO)[C@@H](O)[C@H](O)[C@H]1O
inactive: Potency [1] | Potency [2] | Potency [3] | Potency [4] | Potency [5] | Potency [6]

C=C1[C@H](OC(C)=O)[C@H]2[C@@H](OC(C)=O)C(C)C[C@]2(OC(C)=O)C(=O)[C@H](C)/C=C/C(C)(C)C(=O)[C@H](OC(=O)C(C)C)[C@H]1OC(C)=O (some centres undefined)
inactive: Potency [1] | Potency [2] | Potency [3] | Potency [4] | Potency [5] | Potency [6]

C[C@@H]1O[C@@H](O[C@H]2[C@H](O[C@H]3[C@H](O[C@H]4CC[C@@]5(C)C(CC[C@]6(C)C5CC=C5[C@@H]7CC(C)(C)C[C@@H](O)[C@]7(C)CC[C@]56C)C4(C)C)O[C@H](C(=O)O)[C@@H](O)[C@@H]3O)O[C@H](C(=O)O)[C@H](O)[C@@H]2O)[C@H](O)[C@H](O)[C@H]1O (some centres undefined)
inactive: Potency [1] | Potency [2] | outcome [3] inactive [at 11.6 µM] | activity change, negative = thiol reactive [4] 56.2% [at 11.5 µM] | activity, negative = inhibition [5] 0.805% [at 11.6 µM] | redox activity (% of DA3003) [6] 11.1% [at 11.5 µM]

CCC1OC(=O)C(C)CC(C)C(=O)/C(C)=C/C(C)C(=O)/C=C/C1(C)O (centres undefined)
inactive: Potency [1] | Potency [2] | Potency [3] | Potency [4] | Potency [5] | Potency [6]

CC1(C)COC(=O)[C@@H]1O[C@@H]1O[C@H](CO)[C@@H](O)[C@H](O)[C@H]1O
inactive: Potency [1] | Potency [2] | Potency [3] | Potency [4] | Potency [5] | Potency [6]

COc1cc(O)cc(C)c1C(=O)O[C@H]1[C@@H](O)[C@@H](n2ccc(=O)[nH]c2=O)O[C@@H]1CO
inactive: Potency [1] | Potency [2] | Potency [3] | Potency [4] | Potency [5] | Potency [6]

CN1CCN(c2nc(-c3ccc(C(=O)NC4(C(=O)NCC#N)CCCCC4)cc3)cs2)CC1
inactive: Potency [1] | Potency [2] | Potency [3] | Potency [4] | Potency [5] | Potency [6]

COc1cc(CO)cc(OC)c1O[C@@H]1O[C@H](CO)[C@@H](O)[C@H](O)[C@H]1O
inactive: Potency [1] | Potency [2] | Potency [3] | Potency [4] | Potency [5] | Potency [6]

CCC(=O)OCC(=O)[C@@]1(OC(=O)CC)[C@@H](C)C[C@H]2[C@@H]3CCC4=CC(=O)C=C[C@]4(C)[C@@]3(F)[C@@H](O)C[C@@]21C
inactive: Potency [1] | Potency [2] | Potency [3] | Potency [4] | Potency [5] | Potency [6]

CCOC(=O)COc1ccc2c(c1)C[C@@H](NC[C@H](O)c1cccc(Cl)c1)CC2
inactive: Potency [1] | Potency [2] | Potency [3] | Potency [4] | Potency [5] | Potency [6]

CC(=O)OC/C(=C/C(=O)O)CC[C@@H]1C(C)=CC(=O)[C@@H]2C(C)(C)CCC[C@@]12C
inactive: Potency [1] | Potency [2] | Potency [3] | Potency [4] | Potency [5] | Potency [6]

C=CC1(C)CC2CCC3C(C)(C(=O)O)CCCC3(C)C2=CC1=O (centres undefined)
inactive: Potency [1] | Potency [2] | Potency [3] | Potency [4] | Potency [5] | Potency [6]

COC(=O)[C@]1(C)CCC[C@@]2(C)[C@@H]3CC[C@@H]4C[C@@]3(CC[C@@H]21)C[C@H]4C(=O)O
inactive: Potency [1] | Potency [2] | Potency [3] | Potency [4] | Potency [5] | Potency [6]

Cc1nnc(-c2sc(NC(=O)[C@H](C(C)C)n3c(=O)[nH]c4ccccc4c3=O)nc2C)o1
inactive: Potency [1] | Potency [2] | Potency [3] | Potency [4] | Potency [5] | Potency [6]

C[C@]12CCC[C@](C)(C(=O)O)C1CCC13CC(CO)C(CCC12)C3 (some centres undefined)
inactive: Potency [1] | Potency [2] | Potency [3] | Potency [4] | Potency [5] | Potency [6]
